Measured values from the supplement of paper PMC6089552.
Hit rate of the full screen: of about 3,200 compounds, about 300 (9.4%) showed activity. Shown is part of a subset that was picked to be rich in actives.

System: A673/TR/shEF
Assay: cell viability (LOESS-normalised, relative to median of negative controls) (log2 ratio); higher = more viable cells (less compound effect), active = hit call of the paper (over 3 MAD below the median)
Settings: treatment time: 72 h
In short: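 Viability of A673/TR/shEF Ewing sarcoma cells was determined by CellTiter-Glo luminescence. The cells, at 1,500 per well in 384-well plates, were grown with or without doxycycline from 24 h before compound addition to switch on EWS-FLI1 shRNA knockdown, then exposed for three days to library compounds at two or more concentrations or to DMSO controls. Signals were LOESS-corrected plate by plate, normalised to the negative-control median and log2-transformed.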

[1] = 0.25 µM, library screen: screen1, EWS-FLI1 expression: high (no doxycycline)
[2] = 0.25 µM, library screen: screen1, EWS-FLI1 expression: low (doxycycline-induced shRNA knockdown)
[3] = 2.5 µM, library screen: screen1, EWS-FLI1 expression: high (no doxycycline)
[4] = 2.5 µM, library screen: screen1, EWS-FLI1 expression: low (doxycycline-induced shRNA knockdown)
[5] = 0.25 µM, library screen: screen2, EWS-FLI1 expression: high (no doxycycline)
[6] = 0.25 µM, library screen: screen2, EWS-FLI1 expression: low (doxycycline-induced shRNA knockdown)
[7] = 2.5 µM, library screen: screen2, EWS-FLI1 expression: high (no doxycycline)
[8] = 2.5 µM, library screen: screen2, EWS-FLI1 expression: low (doxycycline-induced shRNA knockdown)
[9] = 0.103 µM, library screen: screen3, EWS-FLI1 expression: high (no doxycycline)
[10] = 0.103 µM, library screen: screen3, EWS-FLI1 expression: low (doxycycline-induced shRNA knockdown)
[11] = 0.308 µM, library screen: screen3, EWS-FLI1 expression: high (no doxycycline)
[12] = 0.308 µM, library screen: screen3, EWS-FLI1 expression: low (doxycycline-induced shRNA knockdown)
[13] = 0.926 µM, library screen: screen3, EWS-FLI1 expression: high (no doxycycline)
[14] = 0.926 µM, library screen: screen3, EWS-FLI1 expression: low (doxycycline-induced shRNA knockdown)
[15] = 2.8 µM, library screen: screen3, EWS-FLI1 expression: high (no doxycycline)
[16] = 2.8 µM, library screen: screen3, EWS-FLI1 expression: low (doxycycline-induced shRNA knockdown)
[17] = 8.3 µM, library screen: screen3, EWS-FLI1 expression: high (no doxycycline)
[18] = 8.3 µM, library screen: screen3, EWS-FLI1 expression: low (doxycycline-induced shRNA knockdown)
[19] = 25 µM, library screen: screen3, EWS-FLI1 expression: high (no doxycycline)
[20] = 25 µM, library screen: screen3, EWS-FLI1 expression: low (doxycycline-induced shRNA knockdown)

Measured: cell viability (log2)

O=c1c(-c2ccc3c(c2)OCO3)coc2cc(O)ccc12
inactive: [1] 0.113 | [2] 0.0865 | [3] 0.149 | [4] -2.91

CC(C)=CCc1c2c(c3occ(-c4ccc(O)c(O)c4)c(=O)c3c1O)C=CC(C)(C)O2
inactive: [1] 0.131 | [2] 0.0868 | [3] 0.0962 | [4] 0.19

COc1c(-c2coc3cc4c(cc3c2=O)CC(O)C(C)(C)O4)ccc2c1C=CC(C)(C)O2 (stereo unspecified)
inactive: [1] 0.0473 | [2] 0.0244 | [3] 3e-05 | [4] 0.094

CC1(C)C=Cc2c(cc3occ(-c4ccc5c(c4)OCO5)c(=O)c3c2O)O1
inactive: [2] 0.0822 | [3] 0.0137 | [4] 0.0314
active: [1] -0.098

COc1cc2c(cc1-c1coc3c4c(ccc3c1=O)OC(C)(C)C=C4)OCO2
inactive: [1] 0.0979 | [2] 0.0365 | [3] 0.112 | [4] 0.0354

COc1c2c(cc3occ(-c4ccc5c(c4)OCO5)c(=O)c13)OC(C)(C)C=C2
inactive: [2] 0.05 | [3] 0.0889 | [4] 0.0736
active: [1] -0.144

COc1cc2c3cc1Oc1c(OC)c(OC)cc4c1C(Cc1ccc(O)c(c1)Oc1ccc(cc1)CC3N(C)CC2)N(C)CC4 (stereo unspecified)
inactive: [1] 0.135 | [2] 0.0489 | [3] 0.126 | [4] -0.0746

CSCCC(N)C(=O)NC(CC(C)C)C(=O)NC(Cc1ccccc1)C(=O)O (stereo unspecified)
inactive: [1] 0.145 | [2] -0.00633 | [3] 0.123 | [4] 0.0328

O=c1cc(N2CCOCC2)oc2c(-c3ccccc3)cccc12
inactive: 0.025 µM, library screen: screen1, EWS-FLI1 expression: high (no doxycycline) 0.213 | 0.025 µM, library screen: screen1, EWS-FLI1 expression: low (doxycycline-induced shRNA knockdown) 0.0453 | [1] 0.204 | [2] 0.0333 | [5] 0.135 | [6] 0.11 | [4] 0.0932 | [7] 0.15 | [8] 0.0123
active: [3] -0.134 | 25 µM, library screen: screen1, EWS-FLI1 expression: high (no doxycycline) -0.489 | 25 µM, library screen: screen1, EWS-FLI1 expression: low (doxycycline-induced shRNA knockdown) -0.462

O=c1cc(-c2cccc3c2Sc2ccccc2S3)oc(N2CCOCC2)c1
inactive: [9] 0.00625 | [10] 0.00883 | [11] -0.0309 | [12] 0.0146 | [13] 0.0133 | [14] 0.00404 | [15] 0.0162 | [16] 0.0289 | [17] -0.0501 | [18] 0.00607 | [19] 0.0363 | [20] -0.0432

O=c1cc(-c2ccccc2)oc2c(O)c(O)ccc12
inactive: [1] 0.189 | [2] -0.0108 | [3] 0.128 | [4] 0.0489

CC(C)CCC[C@@H](C)[C@H]1CC[C@H]2[C@@H]3CC[C@@H]4C[C@H](O)CC[C@]4(C)[C@H]3CC[C@]12C
inactive: [1] 0.108 | [2] 0.0181 | [3] 0.105 | [4] 0.0609

CC1CCC2(OC1)OC1CC3C4CCC5C[C@@H](O)CCC5(C)C4=CCC3(C)C1[C@@H]2C (stereo partly specified)
inactive: [1] 0.0912 | [2] 0.0387 | [3] 0.0505 | [4] 0.0779

CCCCCCCCCCCCCCCC(=O)NCC(COP(=O)([O-])OCC[N+](C)(C)C)OC (stereo unspecified)
inactive: [5] 0.14 | [6] 0.124 | [7] 0.166 | [8] 0.0176

CCC(=O)c1ccc2c(c1)N(CC(C)N(C)C)c1ccccc1S2 (stereo unspecified)
inactive: [1] 0.0889 | [2] 0.155 | [3] 0.168 | [4] 0.297

Cn1cnc([N+](=O)[O-])c1Sc1ncnc2nc[nH]c12
inactive: 0.025 µM, library screen: screen2, EWS-FLI1 expression: high (no doxycycline) 0.138 | 0.025 µM, library screen: screen2, EWS-FLI1 expression: low (doxycycline-induced shRNA knockdown) 0.0997 | [1] 0.0615 | [2] 0.0765 | [5] 0.159 | [6] 0.0607 | [3] -0.0254 | [4] 0.161 | [7] -0.0273 | [8] 0.0557 | 25 µM, library screen: screen2, EWS-FLI1 expression: low (doxycycline-induced shRNA knockdown) 0.03
active: 25 µM, library screen: screen2, EWS-FLI1 expression: high (no doxycycline) -0.337

COc1cc(OC)c(C2NC(=S)NC(C)=C2C(=O)Nc2cccc(Cl)c2)cc1OC (stereo unspecified)
inactive: [1] 0.0501 | [2] 0.0639 | [3] 0.0887 | [4] 0.0905

NS(=O)(=O)c1ccc(-c2ccc(/C=C3/SC(=S)N(C4CCCCC4)C3=O)o2)cc1
inactive: [1] 0.109 | [2] 0.0623 | [3] 0.167 | [4] -0.0331

CC(=O)O[C@H]1C(=O)[C@@]2(C)[C@H]([C@H](OC(=O)c3ccccc3)[C@]3(O)C[C@H](OC(=O)[C@H](O)[C@@H](NC(=O)c4ccccc4)c4ccccc4)C(C)=C1C3(C)C)[C@]1(OC(C)=O)CO[C@@H]1C[C@@H]2O
active: [9] -2.57 | [10] -0.853 | [1] -3.63 | [2] -1.46 | [5] -2.49 | [6] -0.868 | [11] -2.24 | [12] -0.787 | [13] -2.68 | [14] -0.947 | [3] -4.22 | [4] -1.51 | [7] -2.93 | [8] -1 | [15] -2.59 | [16] -1.11 | [17] -2.75 | [18] -1.03 | [19] -2.68 | [20] -1.1
